Inconclusive results are not listed. Active and inactive are the calls of the source. How the source made its calls: active means hit-call score of the fitted dose curve at least 0.9, where 1 is the maximum; inconclusive means response in the unintended direction; inactive means score below 0.9.
How the values were obtained:
[1] = ACEA_ER_AUC_viability: ACEA Biosciences xCELLigence Real-Time Cell Analysis on Estrogen Receptor Agonism for Viability (AID 2283782);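 further: continuous compound exposure with impedance area under curve over 80 h; hit means loss of impedance signal meaning reduced cell growth or viability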
How it was run: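 T-47D; phenol red-free RPMI1640 + 10% CS-FBS; 8 conc., 1:4 serial, max 100 uM final, ≤0.5% DMSO; n = 2; continuous exposure; impedance monitored to 80 h post-dose; AUC vs DMSO.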

[2] = STM_H9_NormalizedViability: Cytotoxicity Assessment at 120 hours in the Stemina devTOX quickPredict H9 human embryonic stem cell (hESC)-based Assay (AID 2283784)
How it was run: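 Pluripotent H9 hESCs were exposed, with chemical and media replaced every 24 h. Viability was read by CellTiter-Fluor fluorescence, background-corrected and normalized to the 0.1% DMSO neutral control per plate. Loss of signal was fitted.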

AR (gene 367) [3] = biological target: AR (gene 367) (UniProt P10275); test: ACEA_AR_agonist_80hr: ACEA Biosciences xCELLigence Real-Time Cell Analysis on Androgen Receptor Agonism for Proliferation (AID 2283783);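 further: hits increase impedance growth signal above DMSO baseline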
How it was run: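 Androgen-driven proliferation in 22Rv1 cells is tracked as electrical impedance, taken 80 h after continuous exposure to compound (eight concentrations, 1:4 steps, maximum 100 uM final). Activity is fitted in the positive direction with DMSO as baseline.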

AR (gene 367) [4] = biological target: AR (gene 367) (UniProt P10275); test: ACEA_AR_antagonist_80hr: ACEA Biosciences xCELLigence Real-Time Cell Analysis on Androgen Receptor Antagonism for Proliferation (AID 2283787);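 further: 22Rv1 human prostate cancer cells with growth followed by electrical impedance; hits lower the impedance growth signal relative to DMSO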
How it was run: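 Growth-kinetic antagonist readout in 22Rv1 cells, taken 80 h after continuous compound exposure. Activity fitted as signal loss relative to DMSO negative control.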

[5] = ATG_M_06_XSP1: Attagene TRANS-FACTORIAL Multi-Species (XSP1) HepG2 Assay for M06 Transcription Factor (Internal Marker) (AID 2283790)
How it was run: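 Transfected HepG2 multi-reporter system treated 24 h in the presence of 3 nM 6-alpha-fluorotestosterone. The M06 internal marker transcript was quantified by RT-PCR with capillary electrophoresis as a background control, and gain of signal was scored versus DMSO.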

[6] = ATG_M_61_XSP1: Attagene TRANS-FACTORIAL Multi-Species (XSP1) HepG2 Assay for M61 Transcription Factor (Internal Marker) (AID 2283797)
How it was run: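 HepG2 cells transiently transfected with multiplexed GAL4-driven reporter units, dosed 24 h with 3 nM 6-alpha-fluorotestosterone present. Reporter mRNA quantified by RT-PCR, 6-FAM labelling, HpaI digestion and capillary electrophoresis; internal-marker background control, gain of signal versus DMSO.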

[7] = ATG_M_32_XSP1: Attagene TRANS-FACTORIAL Multi-Species (XSP1) HepG2 Assay for M32 Transcription Factor (Internal Marker) (AID 2283799)
How it was run: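 HepG2 cells transiently transfected with multi-species TRANS reporter units, dosed 24 h with 3 nM 6-alpha-fluorotestosterone present. Internal-marker reporter mRNA quantified by RT-PCR and capillary electrophoresis; positive-direction fit versus DMSO.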

[8] = biological target: Peroxisome proliferator-activated receptor gamma (Homo sapiens) (UniProt P37231); test: ATG_hPPARg_XSP1: Attagene TRANS-FACTORIAL Multi-Species (XSP1) HepG2 Assay for human Peroxisome Proliferator-activated Receptor gamma (PPARg) (AID 2283800)
How it was run: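 HepG2 cells transiently transfected with GAL4-UAS reporter units carrying chimeric NR-Gal4 proteins; 3 nM 6-alpha-fluorotestosterone present. After 24 h dosing, reporter mRNA quantified by RT-PCR and capillary electrophoresis; gain of signal relative to DMSO.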

[9] = biological target: mouse Peroxisome Proliferator-activated Receptor gamma (PPARg), Pparg (gene 19016) (UniProt P37238); test: ATG_mPPARg_XSP1: Attagene TRANS-FACTORIAL Multi-Species (XSP1) HepG2 Assay for mouse Peroxisome Proliferator-activated Receptor gamma (PPARg) (AID 2283802)
How it was run: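 HepG2 cells transiently transfected with GAL4-UAS reporter units driven by mouse PPARg–GAL4 chimera; 3 nM 6-alpha-fluorotestosterone present. After 24 h dosing, reporter mRNA quantified by RT-PCR, fluorescent labelling and capillary electrophoresis; gain of signal versus DMSO.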

[10] = biological target: frog Thyroid hormone Receptor alpha (TRa), thra-a (gene 397942) (UniProt P15204); test: ATG_frTRa_XSP1: Attagene TRANS-FACTORIAL Multi-Species (XSP1) HepG2 Assay for frog Thyroid hormone Receptor alpha (TRa) (AID 2283804)
How it was run: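 HepG2 cells transiently transfected with frog TRa-GAL4 chimeric reporter units, dosed 24 hr with 3 nM 6-alpha-fluorotestosterone present; reporter mRNA quantified by RT-PCR, fluorescent labelling and capillary electrophoresis, gain of signal versus DMSO.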

[11] = biological target: human Thyroid hormone Receptor alpha (TRa), THRA (gene 7067) (UniProt P10827); test: ATG_hTRa_XSP1: Attagene TRANS-FACTORIAL Multi-Species (XSP1) HepG2 Assay for human Thyroid hormone Receptor alpha (TRa) (AID 2283805)
How it was run: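 HepG2 cells transiently transfected with GAL4-UAS reporter units expressing chimeric NR-Gal4 proteins, dosed 24 hours with 3 nM 6-alpha-fluorotestosterone present. Reporter mRNA measured by RT-PCR and capillary electrophoresis; gain of signal fitted versus DMSO.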

AR (gene 367), sequence (P10275 whole entry, looked up): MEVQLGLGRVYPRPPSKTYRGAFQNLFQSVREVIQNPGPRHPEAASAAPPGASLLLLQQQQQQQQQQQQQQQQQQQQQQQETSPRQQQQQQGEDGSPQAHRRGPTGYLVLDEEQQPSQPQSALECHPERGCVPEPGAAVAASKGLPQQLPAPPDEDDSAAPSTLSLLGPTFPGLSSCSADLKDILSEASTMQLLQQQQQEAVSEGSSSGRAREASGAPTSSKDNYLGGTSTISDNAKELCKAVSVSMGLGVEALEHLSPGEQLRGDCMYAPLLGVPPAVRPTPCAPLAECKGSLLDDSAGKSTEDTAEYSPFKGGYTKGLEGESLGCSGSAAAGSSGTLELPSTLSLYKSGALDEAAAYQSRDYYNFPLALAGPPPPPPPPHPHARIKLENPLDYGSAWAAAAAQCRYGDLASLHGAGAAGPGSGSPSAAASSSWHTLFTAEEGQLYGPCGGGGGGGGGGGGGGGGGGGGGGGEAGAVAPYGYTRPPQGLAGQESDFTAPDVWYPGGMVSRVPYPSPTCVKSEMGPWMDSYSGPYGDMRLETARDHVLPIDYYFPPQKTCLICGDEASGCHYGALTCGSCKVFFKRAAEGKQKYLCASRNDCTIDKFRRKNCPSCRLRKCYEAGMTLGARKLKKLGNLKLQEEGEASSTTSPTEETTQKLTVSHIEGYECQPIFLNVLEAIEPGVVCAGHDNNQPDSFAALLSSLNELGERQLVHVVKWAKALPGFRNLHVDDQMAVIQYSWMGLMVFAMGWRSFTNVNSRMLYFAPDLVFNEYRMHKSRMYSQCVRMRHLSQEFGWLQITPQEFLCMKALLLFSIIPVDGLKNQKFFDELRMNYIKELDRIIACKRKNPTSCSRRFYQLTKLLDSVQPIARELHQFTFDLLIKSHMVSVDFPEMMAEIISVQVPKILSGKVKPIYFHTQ
mouse Peroxisome Proliferator-activated Receptor gamma (PPARg), Pparg (gene 19016), sequence (P37238 whole entry, looked up, the tested form may be a part): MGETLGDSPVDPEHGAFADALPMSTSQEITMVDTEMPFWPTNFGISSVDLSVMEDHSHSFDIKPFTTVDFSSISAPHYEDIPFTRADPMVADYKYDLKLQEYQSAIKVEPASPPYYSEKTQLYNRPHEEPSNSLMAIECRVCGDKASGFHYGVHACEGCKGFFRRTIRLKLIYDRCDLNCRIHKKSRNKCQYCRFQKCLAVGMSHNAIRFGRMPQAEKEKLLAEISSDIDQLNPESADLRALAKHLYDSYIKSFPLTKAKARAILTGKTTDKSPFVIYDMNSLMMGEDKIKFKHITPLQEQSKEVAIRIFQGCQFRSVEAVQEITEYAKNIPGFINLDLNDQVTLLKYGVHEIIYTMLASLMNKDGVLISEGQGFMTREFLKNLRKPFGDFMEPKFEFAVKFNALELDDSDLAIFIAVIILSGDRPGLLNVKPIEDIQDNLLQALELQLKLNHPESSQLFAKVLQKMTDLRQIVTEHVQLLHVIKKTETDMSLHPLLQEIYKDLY
human Thyroid hormone Receptor alpha (TRa), THRA (gene 7067), sequence (P10827 whole entry, looked up, the tested form may be a part): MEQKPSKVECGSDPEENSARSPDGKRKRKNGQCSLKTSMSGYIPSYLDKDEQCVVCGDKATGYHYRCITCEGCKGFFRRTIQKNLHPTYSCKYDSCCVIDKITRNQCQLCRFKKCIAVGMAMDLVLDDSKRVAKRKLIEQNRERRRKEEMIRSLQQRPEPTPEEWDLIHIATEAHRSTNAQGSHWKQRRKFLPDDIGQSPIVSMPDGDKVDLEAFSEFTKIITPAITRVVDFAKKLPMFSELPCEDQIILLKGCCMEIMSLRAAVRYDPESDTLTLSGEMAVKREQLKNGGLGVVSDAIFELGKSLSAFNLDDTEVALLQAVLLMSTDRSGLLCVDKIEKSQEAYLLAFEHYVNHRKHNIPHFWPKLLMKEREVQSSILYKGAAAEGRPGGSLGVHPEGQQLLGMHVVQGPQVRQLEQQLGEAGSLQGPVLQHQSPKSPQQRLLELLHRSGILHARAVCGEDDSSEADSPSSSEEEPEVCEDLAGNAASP
frog Thyroid hormone Receptor alpha (TRa), thra-a (gene 397942), sequence (P15204 whole entry, looked up, the tested form may be a part): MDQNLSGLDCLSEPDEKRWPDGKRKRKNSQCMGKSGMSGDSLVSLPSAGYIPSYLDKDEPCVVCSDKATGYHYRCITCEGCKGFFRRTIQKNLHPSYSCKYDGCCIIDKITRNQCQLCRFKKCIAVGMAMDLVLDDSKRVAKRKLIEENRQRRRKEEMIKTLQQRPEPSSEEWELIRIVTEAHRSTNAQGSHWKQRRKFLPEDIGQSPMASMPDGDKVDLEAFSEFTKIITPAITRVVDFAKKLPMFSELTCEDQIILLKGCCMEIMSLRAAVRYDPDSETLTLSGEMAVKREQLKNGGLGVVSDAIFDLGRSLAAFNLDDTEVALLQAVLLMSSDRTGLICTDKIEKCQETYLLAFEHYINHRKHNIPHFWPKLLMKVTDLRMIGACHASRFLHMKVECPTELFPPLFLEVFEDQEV
Peroxisome proliferator-activated receptor gamma (Homo sapiens), sequence (P37231 whole entry, looked up, the tested form may be a part): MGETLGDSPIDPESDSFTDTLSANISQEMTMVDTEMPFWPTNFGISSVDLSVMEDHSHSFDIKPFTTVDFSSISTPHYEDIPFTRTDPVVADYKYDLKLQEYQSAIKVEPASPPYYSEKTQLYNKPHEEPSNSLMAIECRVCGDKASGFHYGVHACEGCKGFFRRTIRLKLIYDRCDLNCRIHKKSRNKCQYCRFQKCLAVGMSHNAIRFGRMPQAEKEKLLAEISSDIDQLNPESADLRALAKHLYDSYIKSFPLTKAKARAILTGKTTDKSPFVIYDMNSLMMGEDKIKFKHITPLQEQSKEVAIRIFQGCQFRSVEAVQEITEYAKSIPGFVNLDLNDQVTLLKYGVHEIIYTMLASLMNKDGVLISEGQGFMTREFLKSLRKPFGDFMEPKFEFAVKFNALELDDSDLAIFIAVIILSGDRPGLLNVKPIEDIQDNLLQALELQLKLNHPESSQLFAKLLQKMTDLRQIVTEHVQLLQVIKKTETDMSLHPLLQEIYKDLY

In the case of `Cc1cccc(O)c1C`, the outcome [1] was “inactive”.

With `Nc1ccn([C@@H]2O[C@H](CO)[C@@H](O)[C@@H]2O)c(=O)n1` the AC50 [2] was 0.27 µM (active).

For `OCCOCCOCCO`, the outcome (AR (gene 367) [3]) was “inactive” and the outcome (AR (gene 367) [4]) was “inactive”.

In the case of `COc1cc2c(c(OC)c1OC)-c1ccc(OC)c(=O)cc1[C@@H](NC(C)=O)CC2`, the AC50 [1] was 0.00238 µM (active), the outcome (AR (gene 367) [3]) was “inactive” and the AC50 [2] was 0.0165 µM (active). For the same compound, the AC50 (AR (gene 367) [4]) was 0.00409 µM (active).

For `CCCCC(CC)C(=O)OCCOCCOCCOC(=O)C(CC)CCCC` (stereo not given), the outcome (AR (gene 367) [3]) was “inactive” and the AC50 (AR (gene 367) [4]) was 65.8 µM (active).

For `Cc1nc(-c2ccccn2)ncc1C(=O)Nn1cc(C)c2cc(F)ccc21`, the AC50 (AR (gene 367) [3]) was 0.000427 µM (active) and the outcome [2] was “inactive”.

With `O=c1[nH]cnc2c1ncn2[C@H]1CC[C@@H](CO)O1` the outcome [2] was “inactive”.

With `O=C1CN(N=Cc2ccc([N+](=O)[O-])o2)C(=O)N1` the AC50 [2] was 3.4 µM (active).

For `FC(F)(F)COC(OCC(F)(F)F)OCC(F)(F)F`, the outcome [1] was “inactive”.

For `CCCCCCCCCC`, the outcome [1] was “inactive” and the outcome [2] was “inactive”.

For `CCCCOC(=O)c1ccccc1`, the outcome (AR (gene 367) [3]) was “inactive”.

In the case of `COCc1nnc(-c2ccc[n+]([O-])c2)n1-c1c(Cl)c(Cl)cc2[nH]c(=O)c(=O)[nH]c12`, the outcome (AR (gene 367) [4]) was “inactive”.

With `Cc1ncc([C@@H](CCCCCCc2ccc3c(n2)NCCC3)CC(=O)O)cn1` the AC50 [1] was 0.00382 µM (active) and the outcome [2] was “inactive”.

For `CCN(CC)C(=S)SSC(=S)N(CC)CC`, the AC50 [1] was 25.4 µM (active), the outcome (AR (gene 367) [3]) was “inactive” and the AC50 [2] was 0.309 µM (active). For the same compound, the AC50 (AR (gene 367) [4]) was 25.6 µM (active), the outcome [5] was “inactive” and the outcome [6] was “inactive”. For the same compound, the outcome [7] was “inactive”, the outcome [8] was “inactive” and the outcome [9] was “inactive”. The outcome [10] was “inactive” and the outcome [11] was “inactive”.

With `COc1cc(C(C)C)c2c(c1)S(=O)(=O)N(COc1cc(=O)n3cccc(OCCN4CCCCC4)c3n1)C2=O` the AC50 [1] was 17.4 µM (active), the outcome (AR (gene 367) [3]) was “inactive” and the AC50 (AR (gene 367) [4]) was 18 µM (active).

For `COS(C)(=O)=O`, the AC50 [2] was 70.5 µM (active).

In the case of `Cn1cc[nH]c1=S`, the outcome [1] was “inactive” and the outcome [2] was “inactive”.

With `NC(=O)N1c2ccccc2C=Cc2ccccc21` the outcome [2] was “inactive”.

For `CC[C@H](C)C(=O)O[C@H]1C[C@H](O)C=C2C=C[C@H](C)[C@H](CC[C@@H](O)C[C@@H](O)CC(=O)O)[C@H]21`, the outcome [2] was “inactive”.

In the case of `CCc1cccc(CC)c1N`, the outcome (AR (gene 367) [3]) was “inactive” and the AC50 (AR (gene 367) [4]) was 7.11 µM (active).

For `CCCCCCOC(=O)CC(CC(=O)OCCCCCC)(OC(=O)CCC)C(=O)OCCCCCC`, the outcome (AR (gene 367) [3]) was “inactive” and the outcome (AR (gene 367) [4]) was “inactive”.

For `OCc1ccccc1`, the outcome (AR (gene 367) [4]) was “inactive”.

With `CCCC(CCC)C(=O)O` the AC50 [2] was 340 µM (active).

For `CCCCCCCCCCCCCCCCOS(=O)(=O)O`, the outcome [1] was “inactive”, the outcome (AR (gene 367) [3]) was “inactive” and the AC50 (AR (gene 367) [4]) was 46.2 µM (active).

With `O=S1(=O)CCCO1` the outcome [2] was “inactive”.
